Reference: PubChem BioAssay (NCI)
The panel holds about 79,000 compounds, 15% with a hit somewhere; the sample as a whole holds those more often. A number with no mark means an inactive call. Activity calls are given as the source filed them. No stated cut-off is given here; in the data, active means growth inhibition above about 70%; inactive means the rest.

Experiments:
[1] = NCI Yeast Anticancer Drug Screen. Data for the rad50 strain (AID 155);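 further: 0% = growth of vehicle-only cultures of the same strain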; details: S. cerevisiae rad50 strain growth inhibition, hits give high values
Summary of the method: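 Vehicle-treated cultures provide the reference for the growth inhibition reported for compound-exposed, repair-deficient yeast.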

[2] = NCI Yeast Anticancer Drug Screen. Data for the mec2-1 strain (AID 157); details: S. cerevisiae mec2-1 strain, hits give high values
Summary of the method: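 Readout is yeast growth inhibition, normalised to vehicle-treated controls, in the mec2-1 strain exposed to compound.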

[3] = NCI Yeast Anticancer Drug Screen. Data for the sgs1 mgt1 strain (AID 161);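 further: 0% = growth of cultures given vehicle only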; details: S. cerevisiae sgs1 mgt1 strain, hits give high values
Summary of the method: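 Percent growth inhibition was derived by comparing compound-exposed mutant yeast with vehicle-exposed cultures. The strain carries alterations in DNA damage repair.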

[4] = NCI Yeast Anticancer Drug Screen. Data for the cln2 rad14 strain (AID 165);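 further: 0% = growth equal to vehicle treated cultures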; details: S. cerevisiae cln2 rad14 strain, hits give high values
Summary of the method: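 Relative to vehicle controls, growth inhibition of compound-treated cln2 rad14 yeast was recorded.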

[5] = NCI Yeast Anticancer Drug Screen. Data for the bub3 strain (AID 167); details: S. cerevisiae bub3 mutant strain, hits give high values
Summary of the method: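 Mutant yeast screening strain plus compound; vehicle-treated cultures serve as the 0% inhibition reference.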

[6] = NCI Yeast Anticancer Drug Screen. Data for the mlh1 rad18 strain (AID 175); details: S. cerevisiae mlh1 rad18 strain growth inhibition, hits give high values
Summary of the method: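 Test agents were incubated with a yeast strain of defined genotype (DNA damage repair defect). Inhibition of growth was derived by comparison with vehicle-exposed cultures.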

[7] = at 5.0 µM (retest, dose inferred, filed as 0.5)
[8] = at 50.0 µM (retest, dose inferred, filed as 5.0)

SMILES: O=C1/C(=C/c2ccc([N+](=O)[O-])cc2)CNC/C1=C\c1ccc([N+](=O)[O-])cc1
- growth inhibition [1, 7]: 74% (active)
- growth inhibition [1, 8]: 99% (active)
- growth inhibition ([1]; at 50.0 µM): 77% (active)
- growth inhibition [2, 7]: 87% (active)
- growth inhibition [2, 8]: 99% (active)
- growth inhibition ([2]; at 50.0 µM): 87.5% (active)
- growth inhibition [3, 7]: 93% (active)
- growth inhibition [3, 8]: 99% (active)
- growth inhibition ([3]; at 50.0 µM): 85.5% (active)
- growth inhibition [4, 7]: 73% (active)
- growth inhibition [4, 8]: 97% (active)
- growth inhibition ([4]; at 50.0 µM): 74% (active)
- growth inhibition [5, 7]: 90% (active)
- growth inhibition [5, 8]: 99% (active)
- growth inhibition ([5]; at 50.0 µM): 83.8% (active)
- growth inhibition [6, 7]: 96% (active)
- growth inhibition [6, 8]: 99% (active)
- growth inhibition ([6]; at 50.0 µM): 75.7% (active)

SMILES: CCCCCCCCCCCCCC(=O)CC(=O)c1c(O)cccc1O
- growth inhibition [1, 7]: 2%
- growth inhibition [1, 8]: -7%
- growth inhibition ([1]; at 50.0 µM): -9.1%
- growth inhibition [2, 7]: -3%
- growth inhibition [2, 8]: -1%
- growth inhibition ([2]; at 50.0 µM): -5.8%
- growth inhibition [3, 7]: 7%
- growth inhibition [3, 8]: -13%
- growth inhibition ([3]; at 50.0 µM): -3.9%
- growth inhibition [4, 7]: 10%
- growth inhibition [4, 8]: 12%
- growth inhibition ([4]; at 50.0 µM): -64.6%
- growth inhibition [5, 7]: -11%
- growth inhibition [5, 8]: -5%
- growth inhibition ([5]; at 50.0 µM): 7%
- growth inhibition [6, 7]: 35%
- growth inhibition [6, 8]: 17%
- growth inhibition ([6]; at 50.0 µM): 17.1%

SMILES: CC(C)(Cl)C(Cl)CC/C(CBr)=C(\Cl)CCl (stereo not given)
- growth inhibition [1, 7]: 28%
- growth inhibition [1, 8]: 98% (active)
- growth inhibition ([1]; at 50.0 µM): 86.7% (active)
- growth inhibition [2, 7]: 19%
- growth inhibition [2, 8]: 98% (active)
- growth inhibition ([2]; at 50.0 µM): 89.9% (active)
- growth inhibition [3, 7]: 14%
- growth inhibition [3, 8]: 100% (active)
- growth inhibition ([3]; at 50.0 µM): 91.5% (active)
- growth inhibition [4, 7]: 26%
- growth inhibition [4, 8]: 98% (active)
- growth inhibition ([4]; at 50.0 µM): 88.2% (active)
- growth inhibition [5, 7]: 27%
- growth inhibition [5, 8]: 100% (active)
- growth inhibition ([5]; at 50.0 µM): 88.2% (active)
- growth inhibition [6, 7]: 21%
- growth inhibition [6, 8]: 98% (active)
- growth inhibition ([6]; at 50.0 µM): 1.35%

SMILES: CCN(CC)CCNc1c2ccccc2nc2cccc([N+](=O)[O-])c12
- growth inhibition [1, 7]: 88% (active)
- growth inhibition [1, 8]: 97% (active)
- growth inhibition ([1]; at 50.0 µM): 68.2%
- growth inhibition [2, 7]: 95% (active)
- growth inhibition [2, 8]: 99% (active)
- growth inhibition ([2]; at 50.0 µM): 61.4%
- growth inhibition [3, 7]: 94% (active)
- growth inhibition [3, 8]: 99% (active)
- growth inhibition ([3]; at 50.0 µM): 55%
- growth inhibition [4, 7]: 85% (active)
- growth inhibition [4, 8]: 98% (active)
- growth inhibition ([4]; at 50.0 µM): 86.5% (active)
- growth inhibition [5, 7]: 93% (active)
- growth inhibition [5, 8]: 99% (active)
- growth inhibition ([5]; at 50.0 µM): 2.85%
- growth inhibition [6, 7]: 92% (active)
- growth inhibition [6, 8]: 97% (active)
- growth inhibition ([6]; at 50.0 µM): 62.9%

SMILES: CCCCc1ccc2nccc(N/N=C/c3ccc(OC)c4ccccc34)c2c1
- growth inhibition [1, 7]: 1%
- growth inhibition [1, 8]: 91% (active)
- growth inhibition ([1]; at 50.0 µM): 80% (active)
- growth inhibition [2, 7]: -27%
- growth inhibition [2, 8]: 89% (active)
- growth inhibition ([2]; at 50.0 µM): 69.3%
- growth inhibition [3, 7]: 2%
- growth inhibition [3, 8]: 94% (active)
- growth inhibition ([3]; at 50.0 µM): 76.7% (active)
- growth inhibition [4, 7]: -2%
- growth inhibition [4, 8]: 73% (active)
- growth inhibition ([4]; at 50.0 µM): 62.4%
- growth inhibition [5, 7]: -4%
- growth inhibition [5, 8]: 90% (active)
- growth inhibition ([5]; at 50.0 µM): 79% (active)
- growth inhibition [6, 7]: 1%
- growth inhibition [6, 8]: 88% (active)
- growth inhibition ([6]; at 50.0 µM): 90.1% (active)

SMILES: c1ccc2[nH]c(CN(CCN(Cc3nc4ccccc4[nH]3)Cc3nc4ccccc4[nH]3)Cc3nc4ccccc4[nH]3)nc2c1
- growth inhibition [1, 7]: 97% (active)
- growth inhibition [1, 8]: 95% (active)
- growth inhibition ([1]; at 50.0 µM): 91.1% (active)
- growth inhibition [2, 7]: 97% (active)
- growth inhibition [2, 8]: 97% (active)
- growth inhibition ([2]; at 50.0 µM): 91.5% (active)
- growth inhibition [3, 7]: 99% (active)
- growth inhibition [3, 8]: 96% (active)
- growth inhibition ([3]; at 50.0 µM): 91% (active)
- growth inhibition [4, 7]: 99% (active)
- growth inhibition [4, 8]: 94% (active)
- growth inhibition ([4]; at 50.0 µM): 90.3% (active)
- growth inhibition [5, 7]: 99% (active)
- growth inhibition [5, 8]: 95% (active)
- growth inhibition ([5]; at 50.0 µM): 89% (active)
- growth inhibition [6, 7]: 96% (active)
- growth inhibition [6, 8]: 93% (active)
- growth inhibition ([6]; at 50.0 µM): 89.7% (active)

SMILES: O=c1cccc(C2CCc3cc(O)ccc3C2)[nH]1 (stereo not given)
- growth inhibition [1, 7]: -5%
- growth inhibition [1, 8]: 3%
- growth inhibition ([1]; at 50.0 µM): -2.85%
- growth inhibition [2, 7]: 3%
- growth inhibition [2, 8]: 1%
- growth inhibition ([2]; at 50.0 µM): 3.35%
- growth inhibition [3, 7]: -3%
- growth inhibition [3, 8]: 4%
- growth inhibition ([3]; at 50.0 µM): -5.05%
- growth inhibition [4, 7]: 1%
- growth inhibition [4, 8]: -18%
- growth inhibition ([4]; at 50.0 µM): 22.6%
- growth inhibition [5, 7]: -3%
- growth inhibition [5, 8]: -11%
- growth inhibition ([5]; at 50.0 µM): -11.3%
- growth inhibition [6, 7]: -6%
- growth inhibition [6, 8]: 5%
- growth inhibition ([6]; at 50.0 µM): 13.2%

SMILES: O=C1C(=O)c2ccc(Br)cc2C(O)=C1C(c1ccccc1)c1ccccc1
- growth inhibition [1, 7]: 29%
- growth inhibition [1, 8]: 60%
- growth inhibition ([1]; at 50.0 µM): 25.6%
- growth inhibition [2, 7]: 28%
- growth inhibition [2, 8]: 70% (active)
- growth inhibition ([2]; at 50.0 µM): 30.5%
- growth inhibition [3, 7]: 4%
- growth inhibition [3, 8]: 74% (active)
- growth inhibition ([3]; at 50.0 µM): 7.4%
- growth inhibition [4, 7]: 24%
- growth inhibition [4, 8]: 63%
- growth inhibition ([4]; at 50.0 µM): 14.2%
- growth inhibition [5, 7]: 36%
- growth inhibition [5, 8]: 70% (active)
- growth inhibition ([5]; at 50.0 µM): 21.2%
- growth inhibition [6, 7]: 28%
- growth inhibition [6, 8]: 69%
- growth inhibition ([6]; at 50.0 µM): 32.5%

SMILES: Nc1c(-c2ccc(Cl)cc2)[n+]([O-])c2ccccc2[n+]1[O-]
- growth inhibition [1, 7]: -16%
- growth inhibition [1, 8]: 4%
- growth inhibition ([1]; at 50.0 µM): 19.2%
- growth inhibition [2, 7]: -8%
- growth inhibition [2, 8]: -10%
- growth inhibition ([2]; at 50.0 µM): 13.2%
- growth inhibition [3, 7]: 1%
- growth inhibition [3, 8]: -10%
- growth inhibition ([3]; at 50.0 µM): 34.4%
- growth inhibition [4, 7]: 24%
- growth inhibition [4, 8]: 11%
- growth inhibition ([4]; at 50.0 µM): 47.7%
- growth inhibition [5, 7]: -3%
- growth inhibition [5, 8]: 11%
- growth inhibition ([5]; at 50.0 µM): 8.45%
- growth inhibition [6, 7]: 15%
- growth inhibition [6, 8]: 6%
- growth inhibition ([6]; at 50.0 µM): 37.2%

SMILES: CCCCN1C(=O)C(=O)N(c2ccccc2)C1=O
- growth inhibition [1, 7]: -6%
- growth inhibition [1, 8]: 5%
- growth inhibition ([1]; at 50.0 µM): 18.2%
- growth inhibition [2, 7]: -7%
- growth inhibition [2, 8]: 12%
- growth inhibition ([2]; at 50.0 µM): 32.9%
- growth inhibition [3, 7]: -14%
- growth inhibition [3, 8]: 1%
- growth inhibition ([3]; at 50.0 µM): 8.65%
- growth inhibition [4, 7]: -29%
- growth inhibition [4, 8]: -17%
- growth inhibition ([4]; at 50.0 µM): 73.8% (active)
- growth inhibition [5, 7]: -21%
- growth inhibition [5, 8]: 11%
- growth inhibition ([5]; at 50.0 µM): 1.55%
- growth inhibition [6, 7]: -5%
- growth inhibition [6, 8]: 15%
- growth inhibition ([6]; at 50.0 µM): 16.9%
